Source: PubChem BioAssay AID1159580 (chemical genetic matrix, 2015)
Values joined by “and” are separate entries in the source; they are usually repeats but may differ in a detail not shown here. Identical values can stand only once. Hit rate of the full screen: of about 5,500 compounds, about 2,000 (36%) were called active. Inconclusive results (about 18%) are left out. Cut-off read from the data, not from the text of the source: active = normalized growth mostly below about 0.91 (no sharp cut-off); inconclusive = no clear call, values can overlap the other calls; inactive = mostly above about 0.92. The list shows a part of the results.

Assay: chemical genetic growth profiling, strain panel (AID 1159580);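 note: tested at 20 µM; growth read once vehicle control cultures reached saturation at 30 °C; 1 = growth at the plate median or of vehicle wells; lower values mean less growth of the strain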
Settings: S. cerevisiae deletion strains, growth OD

Measured: normalized growth

CCN1CCCC(OC(=O)C(c2ccccc2)c2ccccc2)C1 (stereo not drawn)
inactive: locus YAL021C, strain ccr4, hits give low values 0.978 | locus YAL026C, strain drs2, hits give low values 0.99 | locus YAL030W, strain snc1, hits give low values 0.989 | locus YBL061C, strain skt5, hits give low values 0.982 | locus YBR009C, strain hhf1, hits give low values 0.992 | locus YBR021W, strain FUR4, hits give low values 1.03 | locus YBR023C, strain chs3, hits give low values 0.973 | locus YBR171W, strain sec66, hits give low values 0.99 | locus YBR229C, strain ROT2, hits give low values 1.01 | locus YBR231C, strain swc5, hits give low values 0.989 | locus YBR279W, strain paf1, hits give low values 0.998 | locus YCL011C, strain gbp2, hits give low values 1 | locus YCL016C, strain dcc1, hits give low values 0.973 | locus YCL029C, strain bik1, hits give low values 1.01 | locus YCL061C, strain MRC1, hits give low values 0.989 | locus YCL069W, strain vba3, hits give low values 0.989 | locus YCR088W, strain abp1, hits give low values 0.978 | locus YDL005C, strain med2, hits give low values 0.982 | locus YDL035C, strain GPR1, hits give low values 1.03 | locus YDL040C, strain nat1, hits give low values 0.98 | locus YDL074C, strain BRE1, hits give low values 1.01 | locus YDL101C, strain DUN1, hits give low values 1.01 | locus YDL134C, strain PPH21, hits give low values 1.02 | locus YDL185W, strain tfp1, hits give low values 1.01 | locus YDL192W, strain arf1, hits give low values 1.01 | locus YDR001C, strain nth1, hits give low values 0.975 | locus YDR069C, strain doa4, hits give low values 1 | locus YDR101C, strain arx1, hits give low values 0.992 | locus YDR137W, strain rgp1, hits give low values 1.01 | locus YDR159W, strain sac3, hits give low values 0.989 | locus YDR162C, strain NBP2, hits give low values 1.01 | locus YDR195W, strain ref2 0.963 | locus YDR297W, strain sur2, hits give low values 0.993 | locus YDR318W, strain mcm21, hits give low values 1.01 | locus YDR334W, strain swr1, hits give low values 0.958 | locus YDR335W, strain msn5, hits give low values 0.963 | locus YDR388W, hits give low values 1.01 | locus YDR392W, strain spt3, hits give low values 0.975 | locus YDR502C, strain sam2, hits give low values 0.999 | locus YEL003W, strain gim4, hits give low values 0.978 | locus YEL037C, strain rad23, hits give low values 0.978 | locus YEL061C, strain CIN8 (second series), hits give low values 0.999 | locus YEL061C, strain CIN8, hits give low values 1.01 | locus YER015W, strain faa2, hits give low values 0.974 | locus YER016W, strain bim1, hits give low values 0.986 | locus YER110C, hits give low values 1.01 | locus YER111C, strain swi4, hits give low values 0.978 | locus YER155C, strain BEM2 (second series), hits give low values 1 | locus YER155C, strain BEM2, hits give low values 1.01 | locus YER167W, strain BCK2, hits give low values 1.01 | locus YFR010W, strain ubp6, hits give low values 0.99 | locus YGL078C, strain dbp3, hits give low values 1 | locus YGL086W, strain mad1, hits give low values 1.01 | locus YGL167C, strain pmr1, hits give low values 0.981 | locus YGL173C, strain kem1, hits give low values 0.982 | locus YGL227W, strain vid30, hits give low values 0.997 | locus YGL240W, strain doc1, hits give low values 0.994 | locus YGL248W, strain PDE1, hits give low values 1.01 | locus YGL253W, strain hxk2, hits give low values 0.991 | locus YGR135W, strain pre9, hits give low values 1 | locus YGR229C, strain SMI1, hits give low values 1.01 | locus YGR252W, strain gcn5, hits give low values 0.998 | locus YHR013C, strain ard1, hits give low values 0.96 | locus YHR027C, strain rpn1, hits give low values 0.986 | locus YHR030C, strain SLT2, hits give low values 1.01 and 0.993 | locus YHR079C, strain IRE1 (second series), hits give low values 1.01 | locus YHR079C, strain IRE1, hits give low values 0.978 | locus YHR094C, strain hxt1, hits give low values 1.01 | locus YHR129C, strain ARP1, hits give low values 1 | locus YHR142W, strain chs7, hits give low values 0.978 | locus YHR200W, strain rpn10, hits give low values 1 | locus YIL066C, strain RNR3, hits give low values 1.01 | locus YIL073C, strain SPO22, hits give low values 1.08 | locus YIL125W, strain kgd1, hits give low values 1 | locus YIR030C, strain dcg1, hits give low values 1.01 | locus YJL092W, strain hpr5, hits give low values 0.973 | locus YJL095W, strain BCK1 (second series), hits give low values 0.994 | locus YJL095W, strain BCK1, hits give low values 0.987 and 0.977 | locus YJL115W, strain asf1, hits give low values 0.977 | locus YJL129C, strain trk1, hits give low values 0.964 | locus YJL134W, strain LCB3, hits give low values 1.01 | locus YJL154C, strain vps35, hits give low values 0.976 | locus YJL164C, strain tpk1, hits give low values 1 | locus YJL166W, strain qcr8, hits give low values 0.982 | locus YJL168C, strain set2, hits give low values 1.01 | locus YJL187C, strain SWE1 (second series), hits give low values 1 | locus YJR043C, strain POL32, hits give low values 1.04 | locus YJR066W, strain TOR1, hits give low values 0.955
